Test results taken from PubChem BioAssay (EPA / NIEHS).
Where “and” joins values, the source holds several entries; their conditions need not be identical. Equal entries are not always repeated. Records with an inconclusive call do not appear. A structure can be active in one record and inactive in another. Calls of active or inactive are those of the source. The calls were made as follows, unless noted: active = hit-call score of the fitted dose curve at least 0.9, where 1 is the maximum; inconclusive = response in the unintended direction; inactive = score below 0.9.

Key:
[1] = molecular target: Estrogen-related receptor gamma (Homo sapiens) (UniProt P62508); experiment: ATG_ERRg_TRANS: Attagene TRANS-FACTORIAL HepG2 Assay for human Estrogen-Related Receptor gamma (ERRg) (AID 2282977); details: HepG2 Attagene TRANS reporter, ERRg transactivation;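 also: hits increase reporter signal over DMSO so potencies reflect activators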
Summary of the method: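 Induction of reporter transcripts through a chimeric NR-Gal4 protein is quantified in transfected human HepG2 liver cells after 24 h chemical exposure, using RT-PCR with capillary electrophoresis detection and DMSO as baseline.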

[2] = molecular target: Glucocorticoid receptor (Homo sapiens) (UniProt P04150); experiment: ATG_GR_TRANS: Attagene TRANS-FACTORIAL HepG2 Assay for human Glucocorticoid Receptor (GR) (AID 2282978); details: HepG2 Attagene TRANS GR reporter, mRNA transcription;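 also: activators score as hits since higher reporter transcript over DMSO is fitted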
Summary of the method: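 Transiently transfected HepG2 cells express chimeric NR-GAL4 proteins acting on GAL4-UAS reporter units. Compounds are applied for 24 h. mRNA induction over DMSO is measured by capillary electrophoresis.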

[3] = molecular target: Oxysterols receptor LXR-alpha (Homo sapiens) (UniProt Q13133); experiment: ATG_LXRa_TRANS: Attagene TRANS-FACTORIAL HepG2 Assay for human Liver X Receptor alpha (LXRa) (AID 2282980); details: HepG2 Attagene TRANS reporter, LXRa transactivation
Summary of the method: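 Transient HepG2 transfectants, 24 h dosing, RT-PCR/CE mRNA reporter quantitation; gain-of-signal vs DMSO.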

[4] = molecular target: Oxysterols receptor LXR-beta (Homo sapiens) (UniProt P55055); experiment: ATG_LXRb_TRANS: Attagene TRANS-FACTORIAL HepG2 Assay for human Liver X Receptor beta (LXRb) (AID 2282981); details: HepG2 Attagene TRANS GAL4-LXRb reporter, mRNA
Summary of the method: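 Measures induction of a Gal4-driven reporter transcript in HepG2 cells expressing an exogenous LXRb-Gal4 fusion. Cells are exposed to compound for 24 h before RNA isolation and RT-PCR with capillary electrophoresis detection.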

[5] = ATG_M_06_TRANS: Attagene TRANS-FACTORIAL HepG2 Assay for M06 Transcription Factor (Internal Marker) (AID 2282983); details: HepG2 Attagene TRANS M06 internal marker reporter;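 as to AC50: potency for rise in reporter mRNA above DMSO baseline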
Summary of the method: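 Human liver HepG2 cells bearing transiently transfected chimeric NR-GAL4 reporter units were treated with chemicals for 24 h. Total RNA was reverse-transcribed, reporter sequences amplified and labelled, then quantified by capillary electrophoresis. Activity was fitted upward relative to DMSO.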

[6] = ATG_M_32_TRANS: Attagene TRANS-FACTORIAL HepG2 Assay for M32 Transcription Factor (Internal Marker) (AID 2282984); details: HepG2 Attagene TRANS M32 internal marker reporter;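 also: transcript level of a background control reporter unit measured by RT-PCR and capillary electrophoresis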
Summary of the method: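 After 24 h dosing of transfected HepG2 cells, total RNA was reverse-transcribed, reporter sequences PCR-amplified, 6-FAM labelled by primer extension and HpaI-digested before capillary electrophoresis. Signal increase over DMSO was fitted.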

[7] = molecular target: Nuclear receptor subfamily 4 group A member 2 (Homo sapiens) (UniProt P43354); experiment: ATG_NURR1_TRANS: Attagene TRANS-FACTORIAL HepG2 Assay for human Nuclear Receptor Related Protein 1 (NURR1) (AID 2282985); details: HepG2 Attagene TRANS reporter, mRNA readout
Summary of the method: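 Chimeric NR-Gal4 fusion activity measured in HepG2 after 24 h treatment. Reporter transcripts detected by RT-PCR and capillary electrophoresis fluorescence; positive-direction curve fitting against DMSO.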

[8] = molecular target: Transcriptional activator Myb (Homo sapiens) (UniProt P10242); experiment: ATG_Myb_CIS: Attagene CIS-FACTORIAL HepG2 Assay for human Myeloblastosis (Myb) Proto-Oncogene Transcription Factor (AID 2282986; active = hit-call score of the fitted dose curve at least 0.9, where 1 is the maximum; inactive = score below 0.9); details: HepG2 Attagene CIS-FACTORIAL Myb reporter transcription; actives raise or lower the signal
Summary of the method: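 Using HepG2 liver cells bearing transiently transfected cis-promoter reporter constructs, the assay measures induction or loss of reporter mRNA after 24 hours of dosing. Detection used fluorescently labeled RT-PCR products separated by capillary electrophoresis.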

[9] = molecular target: Bile acid receptor (Homo sapiens) (UniProt Q96RI1); experiment: ATG_FXR_TRANS: Attagene TRANS-FACTORIAL HepG2 Assay for Farnesoid X Receptor (FXR) (AID 2282979); details: HepG2 Attagene TRANS FXR-GAL4 reporter transcription;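 also: hits raise reporter mRNA above DMSO so AC50 marks FXR activation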
Summary of the method: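 Chimeric FXR-GAL4 activity in transiently transfected human HepG2 liver cells is scored as induction of reporter mRNA after 24 h of dosing. Detection uses RT-PCR with fluorescent labelling and capillary electrophoresis, with DMSO serving as baseline.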

[10] = molecular target: Hepatocyte nuclear factor 4-alpha (Homo sapiens) (UniProt P41235); experiment: ATG_HNF4a_TRANS: Attagene TRANS-FACTORIAL HepG2 Assay for human Hepatocyte Nuclear Factor 4 alpha (HNF4a) (AID 2282982); details: HepG2 HNF4a transactivation reporter, mRNA readout
Summary of the method: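 In this trans-factorial format, a chimeric HNF4a-GAL4 fusion drives a GAL4-UAS reporter in transfected HepG2 liver cells. After 24 h treatment, reporter mRNA induction is measured by RT-PCR with capillary electrophoresis, relative to DMSO.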

Measured: AC50

Nuclear receptor subfamily 4 group A member 2 (Homo sapiens), sequence (P43354 whole entry, looked up, the tested form may be a part): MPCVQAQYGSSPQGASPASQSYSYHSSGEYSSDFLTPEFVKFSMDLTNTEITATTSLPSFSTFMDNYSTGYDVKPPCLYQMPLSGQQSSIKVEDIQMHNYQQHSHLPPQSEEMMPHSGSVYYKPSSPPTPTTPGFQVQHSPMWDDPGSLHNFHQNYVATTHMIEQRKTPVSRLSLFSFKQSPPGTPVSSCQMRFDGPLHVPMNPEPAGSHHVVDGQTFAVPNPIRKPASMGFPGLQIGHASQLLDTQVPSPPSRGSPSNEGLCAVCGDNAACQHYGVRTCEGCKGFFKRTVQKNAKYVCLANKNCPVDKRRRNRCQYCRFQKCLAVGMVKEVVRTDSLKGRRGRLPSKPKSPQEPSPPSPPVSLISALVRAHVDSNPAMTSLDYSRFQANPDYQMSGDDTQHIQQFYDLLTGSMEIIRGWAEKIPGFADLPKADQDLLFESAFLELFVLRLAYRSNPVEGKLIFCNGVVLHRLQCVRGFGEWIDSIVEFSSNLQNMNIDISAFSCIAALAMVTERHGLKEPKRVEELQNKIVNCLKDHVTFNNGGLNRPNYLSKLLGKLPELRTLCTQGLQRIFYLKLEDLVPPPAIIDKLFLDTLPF
Glucocorticoid receptor (Homo sapiens), sequence (P04150 whole entry, looked up, the tested form may be a part): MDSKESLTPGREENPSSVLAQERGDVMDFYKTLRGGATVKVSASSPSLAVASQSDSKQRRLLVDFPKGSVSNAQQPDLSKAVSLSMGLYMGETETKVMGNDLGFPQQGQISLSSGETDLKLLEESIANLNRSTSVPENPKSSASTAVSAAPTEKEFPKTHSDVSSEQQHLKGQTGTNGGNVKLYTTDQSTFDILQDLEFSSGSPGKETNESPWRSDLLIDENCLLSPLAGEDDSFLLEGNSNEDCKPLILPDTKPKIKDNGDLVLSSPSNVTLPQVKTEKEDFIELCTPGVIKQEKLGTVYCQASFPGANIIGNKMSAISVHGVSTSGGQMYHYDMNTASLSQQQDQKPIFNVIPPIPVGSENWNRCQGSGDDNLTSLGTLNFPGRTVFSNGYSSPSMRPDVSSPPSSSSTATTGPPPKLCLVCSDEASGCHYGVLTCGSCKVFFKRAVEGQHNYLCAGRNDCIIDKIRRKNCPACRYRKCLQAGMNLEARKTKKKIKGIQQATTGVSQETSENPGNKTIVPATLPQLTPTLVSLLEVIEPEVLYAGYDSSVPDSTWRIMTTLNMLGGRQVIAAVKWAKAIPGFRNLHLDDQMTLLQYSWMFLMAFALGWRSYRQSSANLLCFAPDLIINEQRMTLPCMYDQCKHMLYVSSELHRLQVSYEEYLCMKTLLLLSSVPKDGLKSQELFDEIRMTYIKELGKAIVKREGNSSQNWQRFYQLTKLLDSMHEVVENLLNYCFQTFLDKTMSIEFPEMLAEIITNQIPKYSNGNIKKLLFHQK
Oxysterols receptor LXR-beta (Homo sapiens), sequence (P55055 whole entry, looked up, the tested form may be a part): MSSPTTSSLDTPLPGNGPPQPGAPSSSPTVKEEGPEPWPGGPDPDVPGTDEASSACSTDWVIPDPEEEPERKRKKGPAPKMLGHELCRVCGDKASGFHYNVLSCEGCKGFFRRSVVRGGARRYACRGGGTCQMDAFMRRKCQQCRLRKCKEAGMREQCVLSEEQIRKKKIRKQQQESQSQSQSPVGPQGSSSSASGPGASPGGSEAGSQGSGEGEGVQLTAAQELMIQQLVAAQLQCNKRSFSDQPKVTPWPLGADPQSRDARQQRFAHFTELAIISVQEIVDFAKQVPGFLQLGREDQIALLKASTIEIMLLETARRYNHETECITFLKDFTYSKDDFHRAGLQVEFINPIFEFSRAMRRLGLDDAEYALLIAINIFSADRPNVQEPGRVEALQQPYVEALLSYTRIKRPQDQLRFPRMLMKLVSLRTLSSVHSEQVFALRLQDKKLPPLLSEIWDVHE
Oxysterols receptor LXR-alpha (Homo sapiens), sequence (Q13133 whole entry, looked up): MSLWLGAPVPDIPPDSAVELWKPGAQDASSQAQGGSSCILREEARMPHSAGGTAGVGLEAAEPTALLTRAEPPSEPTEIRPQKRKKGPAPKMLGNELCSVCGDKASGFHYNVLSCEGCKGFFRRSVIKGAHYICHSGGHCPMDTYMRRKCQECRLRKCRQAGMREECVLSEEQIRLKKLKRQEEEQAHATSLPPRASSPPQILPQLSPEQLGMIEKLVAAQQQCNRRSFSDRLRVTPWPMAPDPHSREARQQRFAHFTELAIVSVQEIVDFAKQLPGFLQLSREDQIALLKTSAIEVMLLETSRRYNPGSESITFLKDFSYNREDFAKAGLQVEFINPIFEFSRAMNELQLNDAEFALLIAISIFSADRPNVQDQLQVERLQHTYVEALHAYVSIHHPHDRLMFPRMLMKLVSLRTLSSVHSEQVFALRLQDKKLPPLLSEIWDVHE
Transcriptional activator Myb (Homo sapiens), sequence (P10242 whole entry, looked up): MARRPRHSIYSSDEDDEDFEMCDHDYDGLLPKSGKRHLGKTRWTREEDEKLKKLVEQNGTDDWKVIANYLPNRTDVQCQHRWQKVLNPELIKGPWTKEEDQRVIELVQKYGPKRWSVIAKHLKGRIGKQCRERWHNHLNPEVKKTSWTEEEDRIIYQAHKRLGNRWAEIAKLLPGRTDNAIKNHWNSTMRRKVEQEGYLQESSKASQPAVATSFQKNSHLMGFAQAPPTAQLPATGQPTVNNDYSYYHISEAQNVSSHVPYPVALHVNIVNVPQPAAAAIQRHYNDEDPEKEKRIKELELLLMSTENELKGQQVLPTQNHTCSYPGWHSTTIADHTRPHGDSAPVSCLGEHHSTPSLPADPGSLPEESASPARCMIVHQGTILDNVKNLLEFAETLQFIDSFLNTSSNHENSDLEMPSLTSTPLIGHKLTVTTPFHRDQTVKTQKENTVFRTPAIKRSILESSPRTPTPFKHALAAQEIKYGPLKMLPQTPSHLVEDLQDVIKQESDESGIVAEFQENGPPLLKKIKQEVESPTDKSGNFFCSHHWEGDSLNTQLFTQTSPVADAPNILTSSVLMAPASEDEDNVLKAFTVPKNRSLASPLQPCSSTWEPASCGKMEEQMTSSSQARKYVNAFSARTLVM
Estrogen-related receptor gamma (Homo sapiens), sequence (P62508 whole entry, looked up, the tested form may be a part): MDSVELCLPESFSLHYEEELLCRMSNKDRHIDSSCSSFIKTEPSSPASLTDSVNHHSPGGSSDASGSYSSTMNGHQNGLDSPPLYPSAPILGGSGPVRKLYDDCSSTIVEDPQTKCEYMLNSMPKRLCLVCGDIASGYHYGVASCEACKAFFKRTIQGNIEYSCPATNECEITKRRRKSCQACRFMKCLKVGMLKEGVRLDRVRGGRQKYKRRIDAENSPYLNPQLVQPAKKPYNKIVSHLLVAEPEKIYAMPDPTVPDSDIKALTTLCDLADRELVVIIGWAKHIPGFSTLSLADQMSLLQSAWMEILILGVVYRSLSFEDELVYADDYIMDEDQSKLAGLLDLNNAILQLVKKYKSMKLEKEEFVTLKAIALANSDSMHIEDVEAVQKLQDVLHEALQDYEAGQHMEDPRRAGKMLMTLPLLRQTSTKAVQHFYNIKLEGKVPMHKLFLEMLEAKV
Hepatocyte nuclear factor 4-alpha (Homo sapiens), sequence (P41235 whole entry, looked up, the tested form may be a part): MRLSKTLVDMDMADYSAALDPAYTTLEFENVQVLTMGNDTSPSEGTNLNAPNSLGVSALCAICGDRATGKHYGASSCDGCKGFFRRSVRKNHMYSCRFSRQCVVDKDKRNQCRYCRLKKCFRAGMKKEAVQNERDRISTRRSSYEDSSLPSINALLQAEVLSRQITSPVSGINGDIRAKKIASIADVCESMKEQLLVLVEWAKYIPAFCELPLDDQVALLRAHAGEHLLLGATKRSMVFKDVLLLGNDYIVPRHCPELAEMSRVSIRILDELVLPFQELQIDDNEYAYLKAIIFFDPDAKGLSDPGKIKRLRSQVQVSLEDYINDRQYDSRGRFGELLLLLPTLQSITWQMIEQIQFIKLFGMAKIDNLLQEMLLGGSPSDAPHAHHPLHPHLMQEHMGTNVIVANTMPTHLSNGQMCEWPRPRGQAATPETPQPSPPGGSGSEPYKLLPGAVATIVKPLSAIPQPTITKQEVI
Bile acid receptor (Homo sapiens), sequence (Q96RI1 whole entry, looked up, the tested form may be a part): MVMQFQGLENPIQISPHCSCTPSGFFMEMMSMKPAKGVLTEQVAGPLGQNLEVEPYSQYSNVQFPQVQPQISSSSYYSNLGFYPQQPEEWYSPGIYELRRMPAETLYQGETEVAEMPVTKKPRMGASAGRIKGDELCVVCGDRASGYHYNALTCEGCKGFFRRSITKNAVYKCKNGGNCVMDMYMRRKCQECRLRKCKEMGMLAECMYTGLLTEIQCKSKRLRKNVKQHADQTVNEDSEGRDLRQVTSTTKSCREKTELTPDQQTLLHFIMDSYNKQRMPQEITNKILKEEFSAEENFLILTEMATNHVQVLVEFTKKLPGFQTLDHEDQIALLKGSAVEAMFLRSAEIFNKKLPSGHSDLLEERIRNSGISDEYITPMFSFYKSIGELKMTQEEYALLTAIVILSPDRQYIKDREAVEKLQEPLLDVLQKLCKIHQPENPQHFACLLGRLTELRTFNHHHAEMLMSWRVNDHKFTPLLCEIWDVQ

CC(=O)CC(C)(C)O
inactive: [1] | [2] | [3] | [4] | [5] | [6] | [7] | [8]

CCCCCCCCCCCCc1ccccc1S(=O)(=O)O
inactive: [2] | [9] | [3] | [4] | [6] | [7] | [8]

NC(=O)N1C(=O)C(C(=O)c2cc(Cl)cs2)c2cc(F)c(Cl)cc21 (stereo unspecified)
inactive: [1] | [9] | [3] | [4] | [10] | [5] | [6] | [8]

O=C(/C=C/c1ccc(O)cc1)CC(=O)/C=C/c1ccc(O)cc1
inactive: [1] | [9] | [3] | [10] | [5] | [7] | [8]

CCCOC(=O)c1ccc(O)cc1
inactive: [1] | [2] | [9] | [3] | [4] | [10] | [5] | [6] | [8]

O=C1OC2(c3ccccc31)c1cc(Br)c(O)c(Br)c1Oc1c2cc(Br)c(O)c1Br
inactive: [2] | [9] | [3] | [4] | [10] | [5] | [6] | [7] | [8]

Oc1cccc(O)c1
active: [4] 0.00623 µM | [8] 2.59 µM
inactive: [1] | [2] | [5] | [6] | [7]

O=c1c(-c2ccc(O)cc2)coc2cc(O)ccc12
inactive: [2] | [9] | [3] | [4] | [10] | [5] | [6] | [7] | [8]

OCCC(F)(F)C(F)(F)C(F)(F)C(F)(F)C(F)(F)C(F)(F)C(F)(F)C(F)(F)F
inactive: [1] | [3] | [4] | [10] | [5] | [6] | [7] | [8]

CC(C)(C)c1cccc(C(C)(C)C)c1O
active: [3] 49.7 µM
inactive: [2] | [9] | [4] | [6] | [7] | [8]

CCCCCCCCOC(=O)CCCCCCCCC(=O)OCCCCCCCC
inactive: [1] | [9] | [7] | [8]

Cc1cc(CCN2CCN(c3nsc4ccccc34)CC2)cc2c1NC(=O)CC2(C)C
inactive: [1] | [2] | [9] | [4] | [10] | [5] | [7] | [8]

Cc1ccc(S(=O)(=O)O)c(C)c1
inactive: [1] | [2] | [3] | [4] | [10] | [6] | [7] | [8]

CCCOc1sc(C(=O)N2CCC(c3cc(CN)ccc3F)CC2)c(C)c1Br
inactive: [2] | [9] | [10] | [6] | [7] | [8]
active: [3] 1.34 µM | [4] 1.46 µM

CC[C@H](c1ccc(O)cc1)[C@@H](CC)c1ccc(O)cc1
inactive: [2] | [9] | [4] | [10] | [5] | [6] | [7] | [8]

FC(F)(I)C(F)(F)C(F)(F)C(F)(F)C(F)(F)C(F)(F)I
inactive: [1] | [3] | [4] | [8]
active: [7] 20.8 µM

CC(O)CO (stereo unspecified)
inactive: [1] | [2] | [9] | [5] | [8]

CCCCCCC(=O)O
inactive: [1] | [2] | [9] | [3] | [4] | [10] | [5] | [6] | [7] | [8]

CCCCC(CC)COC(=O)CCCCC(=O)OCC(CC)CCCC (stereo unspecified)
inactive: [2] | [9] | [3] | [10] | [7] | [8]

CCCCC[C@H](O)CC(=O)CCc1ccc(O)c(OC)c1
inactive: [1] | [2] | [9] | [3] | [4] | [5] | [6] | [7] | [8]

N#C[C@@H]1CC(F)(F)CN1C(=O)CNC1CC2CCC(C1)N2c1ncccn1 (stereo partly specified)
inactive: [1] | [2] | [9] | [3] | [6] | [8]

CCc1nn(C2CCCCC2)c2cc(C3(C#N)CCC(C(=O)O)CC3)ccc12 (stereo unspecified)
inactive: [1] | [2] | [9] | [5] | [6] | [7] | [8]

CC(C)(C)c1ccc(O)c(C(C)(C)C)c1
inactive: [1] | [9] | [10] | [5] | [8]
active: [3] 5.26 µM | [4] 5.32 µM | [7] 9.6 µM

CCCCCCCCCCCCCC[N+](C)(C)C
active: [10] 43.7 µM and 40.9 µM | [7] 26.9 µM
inactive: [1] | [9] | [5] | [6] | [8]

COc1cc(CCC(=O)CC(=O)CCc2ccc(O)c(OC)c2)ccc1O
inactive: [1] | [9] | [4] | [10] | [7]
active: [8] 67.6 µM

CN(C)C=O
active: [7] 7.38 µM
inactive: [1] | [9] | [3] | [4] | [5] | [6] | [8]

CC(=O)NC1(c2cccc(F)c2)CCN(CC[C@@]2(c3ccc(Cl)c(Cl)c3)CN(c3ccccc3)C(=O)CO2)CC1
active: [2] 62 µM | [5] 52 µM
inactive: [9] | [3] | [4] | [10] | [8]

OC1CCC(C2CCCCC2)CC1 (stereo unspecified)
inactive: [2] | [9] | [3] | [4] | [5] | [6] | [7] | [8]

CCC(=C(c1ccc(O)cc1)c1ccc(OCCN(C)C)cc1)c1ccccc1
active: [8] 11.3 µM
inactive: [1] | [2] | [9] | [3] | [4] | [10] | [5] | [6] | [7] | [8]

NC(=O)N(O)[C@@H]1C=C[C@H](Oc2cccc(Oc3ccc(F)cc3)c2)C1
inactive: [1] | [2] | [9] | [4] | [10] | [6] | [7] | [8]

CC(C)(C)c1cc(C(C)(C)C)c(O)c(C(C)(C)C)c1
inactive: [2] | [9] | [3] | [4] | [10] | [5] | [6] | [8]
active: [9] 27.8 µM | [7] 431 nM and 1.32 µM
